# Calls of active or inactive are those of the source. How the source made its calls: active means hit-call score of the fitted dose curve at least 0.9, where 1 is the maximum; inactive means score below 0.9.
# Assay: ATG_TGFb_CIS: Attagene CIS-FACTORIAL HepG2 Assay for human Transforming Growth Factor (TGF) (AID 2282967)
# Conditions: HepG2 Attagene CIS TGFb reporter, mRNA transcription; actives raise or lower the signal
# Procedure, shortened: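 Cells were dosed for 24 hours, after which total RNA was reverse-transcribed and reporter sequences amplified, labeled and sized by capillary electrophoresis. Activity was fitted in both directions against DMSO.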
row,Structure (SMILES),outcome
1,CCCCCCCCOC(=O)c1ccc(C(=O)OCCCCCCCC)c(C(=O)OCCCCCCCC)c1,inactive
2,CO[C@@H]1[C@H](OC(=O)NC(=O)CCl)CC[C@]2(CO2)[C@H]1[C@@]1(C)O[C@@H]1CC=C(C)C,inactive
3,CC(C)COC(=O)c1ccccc1C(=O)OCC(C)C,inactive
4,O=C(O)C1C2CCC(O2)C1C(=O)O (centres undefined),inactive
5,CCCCCCCCCCCCCN1CC(C)OC(C)C1 (centres undefined),inactive
6,Oc1ccccc1Cl,inactive
7,N#CC(Br)Br,inactive
8,ClCCOCCCl,inactive
9,C=CCc1ccc2c(c1)OCO2,inactive
10,CCCCOC(=O)c1ccccc1C(=O)OCc1ccccc1,inactive
11,O=C(Nc1ccccc1)c1ccccc1I,inactive
12,ClC1=C(Cl)C2(Cl)C3C(Cl)C=CC3C1(Cl)C2(Cl)Cl (centres undefined),inactive
13,C1=Cc2cccc3cccc1c23,inactive
14,C[C@]12C=CC3=C4CCC(=O)C=C4CC[C@H]3[C@@H]1CC[C@@H]2O,inactive
15,CN(C)[C@@H]1C(=O)C(C(N)=O)=C(O)[C@@]2(O)C(=O)C3=C(O)c4c(O)cccc4[C@@](C)(O)[C@H]3C[C@@H]12,inactive
16,[As]#[In],inactive
17,Cc1ccc(N)cc1,inactive
18,CCN(CC)CCO,inactive
19,Brc1ccc(Oc2ccccc2)cc1,inactive
20,CC(C)(C)OOC(=O)c1ccccc1,inactive
21,COP(=S)(OC)SCN1C(=O)c2ccccc2C1=O,inactive
22,CC(O)CCO (centres undefined),inactive
23,CC(C)(OOC(C)(C)c1ccccc1)c1ccccc1,inactive
24,Cn1cc(-c2ccccc2)c(=O)c(-c2cccc(C(F)(F)F)c2)c1,inactive

# Source: PubChem BioAssay (EPA / NIEHS)
